16 molecules from PubChem BioAssay can be followed below.

Unmarked numbers belong to inactive results.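 Rule for the calls: active = viability at or below 10% of carrier control in both of two separate runs; inconclusive = viability at or below 10% in only one of the two runs; inactive = the rest.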

This test can be described thus: reduced viability of SK-BR-3 breast cancer cells – cell-based, 24 h, human, pilot screen (AID 572).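 Note: compound exposure lasted between 18 and 24 h rather than exactly 24 h; 100% = carrier-treated control wells.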 The settings on record: SK-BR-3 viability, CellTiter-Glo luminescence, at 10 µM, active compounds read low. A general note: Cellular ATP, detected with luciferase, serves as a proxy for viable cell number.
A word on the viability: it is a read-out of living cells in per cent, often relative to untreated cells. Consider `CC(=O)Nc1ccc(NS(=O)(=O)c2ccc(Cl)c(C(=O)O)c2)cc1`, for which the viability is 106%.

Consider `CCN1CCCC1CNCc1ccc(Cl)cc1Cl` (stereo unspecified), for which the viability was 92.5%.

As to `Cc1sc2ncnc(SCC(=O)N3CCCC3)c2c1C`, the viability is 124%.

As to `Brc1ccc2[nH]ncc2c1`, the viability was 101%.

In the case of `CCOC(=O)c1cccc(NC(=O)CSc2nc3cccnc3n2C)c1`, the viability is 86.5%.

Turning to `CCn1c(SCC(=O)N2c3ccccc3CCc3ccccc32)nc2c1c(=O)n(C)c(=O)n2C`, the viability was 87.5%.

In the case of `CCN(C(=O)CN1CCN(c2ccccc2OC)CC1)c1c(N)n(Cc2ccccc2)c(=O)[nH]c1=O`, the viability is 113%.

Regarding `O=C(NCc1ccccn1)c1ccc2nc(-c3ccco3)c(-c3ccco3)nc2c1`, the viability is 101%.

As for `COCCNC(=O)c1c(N)n(/N=C/c2cccs2)c2nc3ccccc3nc12`, the viability is 110%.

Consider `CN(C)Cc1c(O)ccc2oc(Cc3ccccc3)cc12`, for which the viability is 90%.

For `COc1cc(/C=N/n2c(C)nnc2C)cc(OC)c1OC`, the viability is 104%.

As for `Cn1c(=O)c2c(nc(NCc3ccco3)n2C/C=C/c2ccccc2)n(C)c1=O`, the viability is 100%.

Consider `CCn1c(C(Cc2ccccc2)NC(=O)COC)nc2ccccc21` (stereo unspecified), for which the viability is 102%.

As to `COc1ccccc1OCc1ccc(C(=O)Nc2ccncc2)o1`, the viability was 79.5%.

As to `COc1ccc(OC)c(-n2nnnc2SCC(=O)NCc2ccc3c(c2)OCO3)c1`, the viability is 98.5%.

As to `O=C(CSc1nnc(-c2cnccn2)n1Cc1ccco1)c1ccc(Cl)cc1`, the viability was 90%.
